Hits are enriched below; roughly 2.3% of the tested compounds scored in any of these assays.
Pf Dd2 inh: blocks growth of Plasmodium falciparum Dd2 parasites. P. falciparum Dd2 growth, SYBR Green, 72 h; active compounds read low. activity change, % at 10 µM. 94,000 compounds, 2.3% hits; in the data active means activity change below about -80%
C diff growth: blocks growth of Clostridium difficile | Clostridium difficile clinical isolate growth, OD600, 24 h; active compounds read low | growth activity, negative = inhibition, % at 16 µg/mL (by protocol) | 86,000 compounds, 0.25% hits | AID 1259249;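 active means mean growth activity at or below -80% and every replicate also at or below -80%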
Hits are given with their value; i = inactive; ? = inconclusive; nt = not tested or not shown.

SMILES | Pf Dd2 inh | C diff growth
COc1ccc2c3c([nH]c2c1)[C@H](CO)N(C(=O)C1CCC1)CC31CCN(Cc2nccs2)CC1 | i | i
COc1ccc2c3c([nH]c2c1)[C@@H](CO)N(C(=O)C1CCCCC1)CC31CCN(Cc2nccs2)CC1 | -87 | i
COc1ccc(NC(=O)N2CCCCN3[C@H](CO)[C@H](c4ccc(C#CCC(C)C)cc4)[C@@H]3C2)cc1 | -90 | i
C[C@H]1CN([C@@H](C)CO)C(=O)c2cc(NS(=O)(=O)c3cccs3)ccc2O[C@@H]1CN(C)Cc1ccc(Oc2ccccc2)cc1 | i | nt
CCCNC[C@@H]1[C@@H](c2ccc(C3=CCCCC3)cc2)[C@@H](CO)N1C(=O)C1CCC1 | i | i
C[C@@H]1CN([C@@H](C)CO)C(=O)c2cc(NC(=O)NC3CCCCC3)ccc2O[C@@H](C)CCCCO[C@@H]1CN(C)Cc1ccccc1 | i | i
CO[C@H](C(=O)N(C)C[C@@H]1OCc2ccccc2-c2ccccc2C(=O)N([C@@H](C)CO)C[C@H]1C)c1ccccc1 | i | i
COCC#Cc1ccc2c(c1)O[C@@H](CN(C)C(=O)c1ccccc1)[C@@H](C)CN([C@H](C)CO)S2(=O)=O | i | i
COc1cccc(CNC(=O)C[C@H]2CC[C@H]3[C@@H](COc4ccc(NS(=O)(=O)c5ccccc5F)cc4C(=O)N3C)O2)c1 | i | i
C[C@@H]1CN([C@@H](C)CO)S(=O)(=O)c2ccc(C#Cc3ccccc3)cc2O[C@H]1CN(C)C(=O)C1CC1 | -89 | i
C[C@@H]1CCCCO[C@@H](CN(C)C(=O)Nc2ccc3c(c2)OCO3)[C@@H](C)CN([C@@H](C)CO)C(=O)c2cc(NC(=O)Nc3cccc4ccccc34)ccc2O1 | -91 | i
C[C@H]1CN([C@@H](C)CO)C(=O)CCCn2cc(nn2)CO[C@H]1CN(C)CC1CCCC1 | i | nt
COCC#Cc1ccc2c(c1)O[C@H](CN(C)C(=O)c1ccccc1F)[C@@H](C)CN([C@@H](C)CO)S2(=O)=O | i | i
O=C(C1CCCC1)N1CC2(C1)[C@H](c1ccccc1)[C@H](CO)N2C(=O)NC1CCCC1 | i | i
C[C@@H]1CN([C@H](C)CO)C(=O)c2cc(NC(=O)Nc3ccccc3)ccc2O[C@@H](C)CCCCO[C@H]1CN(C)Cc1ccc2c(c1)OCO2 | -82 | i
COc1cccc(C#Cc2cnc3c(c2)C(=O)N([C@@H](C)CO)C[C@@H](C)[C@@H](CN(C)C(=O)C2CCCCC2)O3)c1 | i | i
COc1ccc2c3c(n(C)c2c1)[C@@H](CO)N(C(C)=O)CC31CCN(C(=O)c2ccccc2)CC1 | i | i
CNC[C@H]1Oc2cc(C#Cc3cccc(OC)c3)ccc2S(=O)(=O)N([C@@H](C)CO)C[C@@H]1C | i | i
COc1ccc(NC(=O)Nc2ccc3c(c2)C(=O)N([C@H](C)CO)C[C@H](C)[C@@H](CN(C)S(=O)(=O)c2ccc(OC)cc2)O3)cc1 | i | i
C[C@@H]1CN([C@H](C)CO)C(=O)c2cccc(NC(=O)C3CC3)c2O[C@H]1CN(C)C(=O)Nc1ccc(C(F)(F)F)cc1 | i | i
C[C@H](CO)N1C[C@H](C)[C@@H](CN(C)Cc2ccccc2)Oc2cc(-c3ccccc3)ccc2S1(=O)=O | i | i
CCCC#Cc1ccc([C@@H]2[C@H](CO)N3CCCCN(S(=O)(=O)c4ccccc4C)C[C@@H]23)cc1 | i | -96
O=C(C1CCCC1)N1C[C@@H]2N[C@H](C1)C2c1ccc(-c2cncnc2)cc1 (stereo partly specified) | i | i
COc1ccc(NC(=O)Nc2ccc3c(c2)C(=O)N([C@@H](C)CO)C[C@@H](C)[C@H](CN(C)S(=O)(=O)c2c(C)noc2C)OCCCC[C@@H](C)O3)cc1 | i | i
CCCC#Cc1ccc([C@@H]2[C@H](CO)N3CCCCN(S(=O)(=O)Cc4ccccc4)C[C@@H]23)cc1 | -84 | -90
SMILES | Pf Dd2 inh | C diff growth
COc1ccc(C#Cc2ccc3c(c2)O[C@@H](CN(C)C(=O)Nc2cccc(OC)c2)[C@@H](C)CN([C@@H](C)CO)S3(=O)=O)cc1 | -90 | nt
C[C@@H]1CN([C@H](C)CO)C(=O)c2cccc(NC(=O)Nc3cccc4ccccc34)c2O[C@H]1CN(C)C(=O)Nc1ccc(C(F)(F)F)cc1 | i | i
C[C@@H]1CCCCO[C@H](CN(C)C(=O)Nc2cccc3ccccc23)[C@H](C)CN([C@H](C)CO)C(=O)c2cc(NS(=O)(=O)c3ccc(F)cc3)ccc2O1 | -84 | i
C[C@@H]1CCCCO[C@@H](CN(C)S(=O)(=O)c2ccccc2)[C@H](C)CN([C@H](C)CO)C(=O)c2cc(NC(=O)Nc3ccc(F)cc3)ccc2O1 | i | i
C[C@@H]1CCCCO[C@@H](CN(C)Cc2ccccc2)[C@H](C)CN([C@H](C)CO)C(=O)c2cc(NC(=O)Nc3ccc4c(c3)OCO4)ccc2O1 | i | i
COc1ccc(NC(=O)N2CCCCN3[C@H](CO)[C@@H](c4ccc(C#Cc5ccccc5)cc4)[C@H]3C2)cc1 | i | i
CO[C@@H]1CN(C)C(=O)c2ccc(NC(=O)C3CCC3)cc2OC[C@@H](C)NC[C@@H]1C | nt | i
CO[C@H]1CN(C)C(=O)c2ccc(NC(=O)c3nc4ccccc4s3)cc2OC[C@H](C)N(Cc2ccncc2)C[C@@H]1C | -93 | nt
CCS(=O)(=O)N1CC2(C1)[C@@H](c1ccccc1)[C@@H](CO)N2Cc1ccc(F)cc1 | i | i
O=C(C1CCCC1)N1C[C@@H]2N[C@H](C1)C2c1ccc(-c2cccc(F)c2)cc1 (stereo partly specified) | i | i
C[C@@H]1CCCCO[C@@H](CN(C)Cc2ccc3c(c2)OCO3)[C@@H](C)CN([C@@H](C)CO)C(=O)c2cc(NC(=O)Cc3ccccc3)ccc2O1 | i | i
COc1ccc2c3c([nH]c2c1)[C@@H](CO)N(Cc1ccc(Cl)cc1)CC31CCN(Cc2ccccc2)CC1 | i | i
Cc1ccccc1S(=O)(=O)N1CCCCN2[C@@H](CO)[C@@H](c3ccc(-c4ccccc4)cc3)[C@@H]2C1 | i | i
C[C@H]1CN([C@@H](C)CO)C(=O)Cc2cc(NC(=O)Nc3cccc4ccccc34)ccc2O[C@H]1CN(C)C | i | i
O=C(Nc1ccc2c(c1)[C@H]1C[C@@H](CC(=O)N3CCOCC3)O[C@H](CO)[C@H]1O2)NC1CCCC1 | i | i
CO[C@@H]1CN(C)C(=O)c2ccc(NC(=O)c3nc4ccccc4s3)cc2OC[C@@H](C)N(Cc2cccnc2)C[C@@H]1C | i | i
O=C(C[C@@H]1CC[C@H]2[C@@H](COC[C@H](O)CN2C(=O)Nc2ccc(Cl)c(Cl)c2)O1)NCc1ccncc1 | i | i
O=C(C[C@@H]1CC[C@H]2[C@@H](COC[C@H](O)CN2C(=O)Nc2ccc(Cl)c(Cl)c2)O1)NCc1ccc(F)cc1 | i | -84
C[C@H](NC(=O)C[C@H]1CC[C@H](NC(=O)Nc2ccc3c(c2)OCO3)[C@@H](CO)O1)c1ccccc1 | i | nt
C[C@H](CO)N1C[C@H](C)[C@H](CN(C)C(=O)C2CCCCC2)OCCCC[C@H](C)Oc2ccc(NC(=O)Nc3ccc4c(c3)OCO4)cc2C1=O | i | i
Cc1ccc(-c2ccc3c(c2)O[C@H](CN(C)Cc2cccnc2)[C@@H](C)CN([C@H](C)CO)S3(=O)=O)cc1 | ? | i
C[C@@H]1CN([C@@H](C)CO)C(=O)c2cc(NC(=O)Cc3ccccc3)ccc2O[C@@H]1CN(C)Cc1ccc(C(=O)Nc2ccccc2N)cc1 | -86 | i
COc1ccc(NC(=O)N2CCCCN3[C@H](CO)[C@@H](c4ccc(C#Cc5ccccc5)cc4)[C@@H]3C2)cc1 | i | i
O=C(Nc1cccc(Cl)c1)N1C[C@@H]2[C@H](c3ccccc31)[C@@H](CO)N2CC1CCCCC1 | i | i
C[C@@H]1CN([C@@H](C)CO)S(=O)(=O)c2ccc(C#Cc3ccccc3)cc2O[C@H]1CN(C)C(=O)Cc1ccccn1 | -84 | i
